Compounds without any hit were thinned out: in the full panel of roughly 83,000, 20% have a hit.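 Method: cells in 96-well plates; compound added at one concentration; 48 h incubation; percent growth measured; values under 10 scored active.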 Unmarked numbers belong to inactive results. Calls of active or inactive are those of the source.

What all share (assay): NCI-60 one-dose screen, 48 h (100 = growth as untreated, 0 = no growth, -100 = all killed)
Common to all, as to details: 10 µM unless noted

The subject of experiment [1] is SK-MEL-2 melanoma.
In experiment [2] the test system is EKVX NSCLC.
For experiment [3], the system named is SN12C renal.
The subject of experiment [4] is UO-31 renal.
Experiment [5] concerns TK-10 renal.
Experiment [6] deals with ACHN renal.
The subject of experiment [7] is CAKI-1 renal.
Experiment [8] relates to A498 renal.
Experiment [9] has as its system CCRF-CEM leukemia.
Experiment [10] deals with MOLT-4 leukemia.
Experiment [11] concerns SR leukemia.
In experiment [12] the test system is OVCAR-8 ovarian.
Experiment [13] has as its system OVCAR-5 ovarian.
Experiment [14] deals with OVCAR-4 ovarian.
Experiment [15] deals with SK-OV-3 ovarian.
For experiment [16], the system named is IGROV1 ovarian.
Experiment [17] relates to OVCAR-3 ovarian.
The test system of experiment [18] is HS 578T breast.
Experiment [19] has as its system NCI/ADR-RES ovarian.
In experiment [20] the test system is RPMI-8226 leukemia.

Consider `O=C(O)c1ccccc1C(=O)Nc1ccc(Cl)cc1`, for which the growth in experiment [1] was 102%; in [2], 96.2%; in [3] it was 102%; in [4], 84.6%; in experiment [5], 93.3%; in [6], 94.9%. For the same compound, the growth was 74.1% in experiment [7]; 108% in experiment [8]; 110% in [9]; 71.2% in [10]; 80.4% in [11]; 87.7% in experiment [12]. Moreover, the growth in [13] was 103%; in [14] it was 110%; in experiment [15] it was 109%; in [16] it was 102%; in experiment [17], 110%; in [18], 132%. The growth in [19] is 104%.

Consider `COc1cccc(/C=C2\COc3ccc(O)cc3C2=O)c1OC`, for which the growth is 96.4% in experiment [1]; 92.8% in experiment [2]; 44.4% in [3]; 58.6% in experiment [4]; 89.3% in experiment [5]; 54.6% in experiment [6]. Moreover, the growth in [7] is 63.4%; in [8], 90.7%; in [9], 2.69% (active); in [10] it was 32.9%; in [11], 5.49% (active); in experiment [12], 69%. In addition, the growth in experiment [13] was 89.7%; in experiment [14], 92.5%; in experiment [15], 92.9%; in [16], 67.5%; in [17], 41.2%; in [18] it was 73%. In [19], the growth is 63.2%.

Turning to `CCCCN(Cc1ccc(C(=O)NO)cc1)C(=O)Nc1ccc(OCCCCCCCCCn2cc(CCCCC(=O)N[C@H](C(=O)N3C[C@H](O)C[C@H]3C(=O)NCc3ccc(-c4scnc4C)cc3)C(C)(C)C)nn2)cc1`, the growth in experiment [1] was 90.6%; in experiment [2], 72.1%; in [3], 31%; in [4], 70.8%; in experiment [5], 87.6%; in [6], 105%. For the same compound, the growth is 61.7% in experiment [7]; 66.5% in experiment [8]; 13% in [9]; 14.5% in [10]; 12.9% in [11]; 50.3% in [12]. For the same compound, the growth is 96.8% in experiment [13]; 49.3% in experiment [14]; 53.9% in experiment [15]; 16.8% in experiment [16]; 3.45% (active) in [17]; 97.3% in experiment [19].

In the case of `COc1ccc(OC)c(/C=C2\COc3ccc(O)cc3C2=O)c1`, the growth is 100% in experiment [1]; 103% in [2]; 84.1% in [3]; 86.6% in experiment [4]; 97% in experiment [5]; 78.9% in experiment [6]. Also, the growth is 95.7% in [7]; 100% in experiment [8]; 5.83% (active) in experiment [9]; 64.9% in [10]; 11.8% in experiment [11]; 100% in [12]. The growth is 98.7% in [13]; 117% in [14]; 102% in experiment [15]; 97.9% in experiment [16]; 102% in experiment [17]; 95.6% in experiment [18]. The growth in experiment [19] is 100%.

Take `COc1ccc(Cn2cnc3cc(C(=O)Nc4cccc5ccccc45)ccc32)c(OC)c1`: the growth in [1] was 44.4% [30 µM]; in experiment [2], 37.9% [30 µM]; in [3], 7.29% [30 µM] (active); in experiment [4], 29.8% [30 µM]; in [5], 76.8% [30 µM]; in experiment [6], 23.8% [30 µM]. Further, the growth in [7] is 18% [30 µM]; in experiment [8], -13.9% [30 µM] (active); in experiment [9], 12.6% [30 µM]; in [10], 6.04% [30 µM] (active); in experiment [11], -17% [30 µM] (active); in experiment [12], 14.7% [30 µM]. Also, the growth was 16.3% [30 µM] in experiment [13]; 44.4% [30 µM] in experiment [14]; 31% [30 µM] in experiment [15]; 14.7% [30 µM] in experiment [16]; -17.8% [30 µM] (active) in experiment [17]; 29.8% [30 µM] in experiment [18]. Also, the growth in [19] is 3.4% [30 µM] (active).

In the case of `O[C@H]1CO[C@H]2[C@@H]1OC[C@@H]2Oc1ccc(Nc2ccnc(Nc3ccc(O[C@H]4CO[C@H]5[C@@H]4OC[C@@H]5O)c(Cl)c3)n2)cc1Cl`, the growth in experiment [1] is 4.23% (active); in experiment [2], 25.2%; in [3], -2.74% (active); in experiment [4], 6.06% (active); in experiment [5], 28.5%; in experiment [6] it was 20.3%. In addition, the growth in [7] was 27.3%; in experiment [8], 22.7%; in experiment [9], 7.39% (active); in experiment [10], 5.65% (active); in experiment [11], 12.2%; in experiment [12], 7.77% (active). Also, the growth in experiment [13] was 27.6%; in experiment [14] it was 19.8%; in [15], 19.1%; in experiment [16], -2.78% (active); in experiment [17] it was 13.6%; in [18], -2.86% (active). In addition, in experiment [19], the growth is 74.1%.

In the case of `Cc1nc(Nc2ccc(N)cc2)c2ccccc2n1`, the growth in experiment [1] is 101%; in experiment [2] it was 101%; in experiment [3] it was 93.1%; in experiment [4], 81.4%; in experiment [5], 110%; in experiment [6] it was 80.1%. Besides, the growth is 91.2% in [7]; 97.3% in experiment [8]; 86.2% in experiment [9]; 100% in experiment [10]; 56.8% in experiment [11]; 95.3% in [12]. In addition, the growth in experiment [13] is 100%; in experiment [14], 91.2%; in [15], 113%; in experiment [16], 92.7%; in [17], 101%; in experiment [18], 104%. Moreover, the growth in experiment [19] is 93.6%.

With `CN(CCCCCCCCNc1ccnc2ccccc12)Cc1ccc(-c2ccc(-c3ccc(C#N)cc3)s2)cc1`, the growth is -63.9% (active) in experiment [1]; -14.3% (active) in [2]; -78% (active) in experiment [3]; -92.4% (active) in experiment [4]; -50.1% (active) in experiment [5]; -93.6% (active) in experiment [6]. In addition, the growth in [7] is -86.5% (active); in experiment [8], 50.2%; in experiment [9] it was -11.3% (active); in experiment [10], -32.9% (active); in experiment [20], -44.4% (active); in [12], -52.5% (active). The growth is -40.6% (active) in [13]; -57.9% (active) in experiment [14]; -72.6% (active) in experiment [15]; -86.4% (active) in experiment [16]; -79.1% (active) in [17]; -36.6% (active) in [18]. In experiment [19], the growth was -68.3% (active).

As to `CCN1CCN(c2ccc(Nc3cc(-c4cccnc4Nc4c(Cl)c(OC)cc(OC)c4Cl)ncn3)cc2)CC1`, the growth in experiment [1] was 74.9%; in [2], 87.4%; in [3], 56.6%; in experiment [4], 52.8%; in experiment [5], 68.1%; in [6], 42.6%. In addition, the growth in [7] is 48.5%; in experiment [8], 21.8%; in [9], 31.6%; in experiment [10] it was 9.51% (active); in experiment [20], 64.1%; in [12] it was 69.2%. The growth in experiment [13] is 92.4%; in experiment [14], 48.8%; in experiment [15], 72.7%; in [16], 57.4%; in experiment [17], 88.9%; in experiment [18], 51.8%. For the same compound, in experiment [19], the growth is 75.8%.

In the case of `CN1CCN(C(=O)[C@]23CCC(C)(C)C[C@@H]2C2=CC[C@@H]4[C@@]5(C)Cc6c([nH]c7ccccc67)C(C)(C)[C@@H]5CC[C@@]4(C)[C@]2(C)CC3)CC1`, the growth was 95.1% in [1]; 77% in [2]; 88.1% in experiment [3]; 57.7% in experiment [4]; 92.4% in [5]; 86.9% in [6]. The growth in experiment [7] is 55.2%; in [8], 96.5%; in experiment [9], 71%; in experiment [10] it was 63%; in experiment [20] it was 71.6%; in [12], 79.6%. The growth was 79.8% in experiment [13]; 72% in experiment [14]; 76.8% in experiment [15]; 84.4% in [16]; 78.3% in experiment [17]; 73.2% in experiment [18]. For the same compound, the growth in experiment [19] was 89.9%.

Take `CS(=O)(=O)c1ccc(-c2[nH]c3ccc(F)cc3c2/C=N/NC(N)=S)cc1`: the growth in [1] was 27.4%; in experiment [2], 31.8%; in experiment [3], 21%; in [4] it was 40.2%; in experiment [5] it was 37.8%; in [6] it was 25.2%. Also, the growth was 39.4% in experiment [7]; 17% in experiment [8]; 2.97% (active) in [9]; 11.7% in experiment [10]; 12% in experiment [20]; 20.8% in experiment [12]. The growth is 28.2% in experiment [13]; 50% in experiment [14]; 13.4% in experiment [15]; 29% in experiment [16]; 11.8% in experiment [17]; 11.1% in experiment [19].

As to `Nc1ccc(S(=O)(=O)Nc2ccsc2-c2nc(-c3ccccc3)no2)cc1`, the growth was 32.3% in experiment [1]; 73% in experiment [2]; 84.8% in [3]; 71.3% in [4]; 66.1% in experiment [5]; 87.8% in experiment [6]. The growth in experiment [7] was 53.8%; in experiment [8], 61.2%; in [9], 53.2%; in experiment [10] it was 36.5%; in experiment [20] it was 65.8%; in experiment [12], 59.7%. Moreover, the growth in experiment [13] is 87.5%; in experiment [14] it was 81.9%; in experiment [15], 62.3%; in [16] it was 64.7%; in experiment [17] it was 36.8%; in [18] it was 56.4%. Further, in experiment [19], the growth is 54.6%.

Values taken from PubChem BioAssay (NCI).
